In the library only some 2.3% were active in any assay of this set; here they are far more common.
HTT aggregate – qHTS Multiplex Assay to Identify Dual Action Probes in a Cell Model of Huntington: Aggregate Formation (GFP); Potency, µM (highest dose often 46.1 µM), usual class: inhibitors; actives 1.1% (n = 220,000); PC12 HttQ103-GFP aggregates, Acumen cytometry, 40 h; further: nearly all actives have a fitted effect of over 60% in size
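Aggregate formation scored by laser-scanning cytometer (488 excitation, 500–530 emission) in lysed PC12 cells expressing Q103-GFP after 100 nM tebufenozide induction; library tested in dose series, with ATPLite reagent added in the multiplex.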
Coupling enz – qHTS Assay for Inhibitors of Fructose-1,6-bisphosphate Aldolase from Giardia Lamblia: Coupling assay counterscreen | actives 0.67% (n = 290,000) | activity change, negative = inhibition, % at 58.2 µM, hits read low | coupling enzyme system counterscreen, AmpLite Red fluorescence; in the data active means activity change below about -30%
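Counterscreen of the coupled detection system alone, without aldolase: glyceraldehyde-3-phosphate coupling enzymes plus AmpLite Red readout. Compounds at 57.5 uM final, 10 min RT preincubation, 20 min RT reaction, fluorescence 525/598 nm.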
VDR inh – Inhibitors of the vitamin D receptor (VDR): qHTS. Vitamin D3 receptor (Homo sapiens), P11473. actives 0.93% (n = 400,000). VDR-SRC2-3 peptide fluorescence polarization, 2 h. AID 504847, 2011. Potency, µM, most hits filed as inhibitors
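Compounds are added to VDR with labelled SRC2-3 coactivator peptide and held 2 h at room temperature. Inhibition of the VDR–peptide interaction is then read as a change in fluorescence polarization.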
HTT ATP protect – qHTS Multiplex Assay to Identify Dual Action Probes in a Cell Model of Huntington: Cytoprotection (ATP). PC12 HTT-Q103 induced, cytoprotection, ATP luminescence, 40 h. Potency, µM (doses to about 56.4 µM), actives largely listed as activators. actives 0.14% (n = 230,000). AID 1471, 2008; further: nearly all actives have a fitted effect of over 45% in size
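Stable PC12 Q103-GFP cells in serum-supplemented, phenol red-free DMEM; induction by tebufenozide at 100 nM final; compound dose series; cell viability quantified luminescently from ATP.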
KDM4E inh – qHTS Assay for Inhibitors of Human Jumonji Domain Containing 2E (JMJD2E); Lysine-specific demethylase 4E (Homo sapiens), B2RXH2; JMJD2E catalytic domain, FDH-coupled NADH fluorescence (FDH is formaldehyde dehydrogenase); Potency, µM (top dose mostly 57.1 µM), usual class: inhibitors; actives 1.6% (n = 230,000); active means well fitted inhibition curve with a large enough effect, not every such curve was filed as active; inconclusive means small, poorly fitted or top-dose-only effect, or another doubt; inactive means no such curve, though single readings can be large or run the other way; further: nearly all actives have a fitted effect of over 50% in size
Target sequence (B2RXH2 1-337 limits assumed): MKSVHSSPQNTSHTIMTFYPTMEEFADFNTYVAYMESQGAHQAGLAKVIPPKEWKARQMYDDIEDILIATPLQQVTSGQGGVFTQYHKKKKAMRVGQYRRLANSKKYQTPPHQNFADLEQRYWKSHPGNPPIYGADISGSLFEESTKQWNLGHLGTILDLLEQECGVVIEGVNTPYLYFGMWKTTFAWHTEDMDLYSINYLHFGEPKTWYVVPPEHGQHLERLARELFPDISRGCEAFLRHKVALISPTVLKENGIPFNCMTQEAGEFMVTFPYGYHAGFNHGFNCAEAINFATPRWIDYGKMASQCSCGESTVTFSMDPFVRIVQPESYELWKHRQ
RGS12 GoLoco inh – qHTS Assay for Inhibitors of RGS12 GoLoco Motif Activity (Red Fluorophore); actives 0.44% (n = 230,000); Guanine nucleotide-binding protein G(i) subunit alpha-1 (Homo sapiens), P63096; Potency, µM (top dose mostly 61.6 µM), actives largely listed as inhibitors; Gai1:RGS12 GoLoco peptide FP, rhodamine, 10 min; active means well fitted inhibition curve with a large enough effect, not every such curve was filed as active; inactive means no such curve, though single readings can be large or run the other way; further: nearly all actives have a fitted effect of over 30% in size
VDR confirm – qHTS for Inhibitors of the vitamin D receptor (VDR): Hit Validation in Primary Screen; shares compounds with VDR inh; Potency, µM, most hits filed as inhibitors; actives 89% (n = 840); VDR-coactivator inhibition assay, qHTS confirmation
VDR FP – qHTS for Inhibitors of the vitamin D receptor (VDR): Hit Validation using a Fluorescein Assay. shares compounds with VDR inh. VDR-coactivator binding, fluorescein fluorescence polarization. Potency, µM (titrated, usually from 57.1 µM), hits mostly inhibitors. actives 48% (n = 840). AID 602200, 2012
VDR bla – qHTS for Inhibitors of the vitamin D receptor (VDR): Hit Validation using a Beta-Lactamase Assay | shares compounds with VDR inh | VDR beta-lactamase reporter cells, FRET ratio; cells co-treated with VDR agonist LG190178 | Potency, µM (highest dose often 46.1 µM), hits mostly inhibitors | actives 23% (n = 840) | AID 602202, 2012
VDR cytotox – qHTS for Inhibitors of the vitamin D receptor (VDR): Hit Validation using a Cytotoxicity Assay; actives 18% (n = 840); Potency, µM (top dose mostly 48.3 µM), hits mostly cytotoxic; cytotoxicity counter-screen, cell viability, qHTS; AID 602204, 2012; shares compounds with VDR inh; further: nearly all actives have a fitted effect of over 75% in size
Each line names hits and unclear results; the compound was inactive in the other large screens (follow-up assays come after a bar, where shown). Unless noted, the call rests on the fitted dose curve; in most records, active means well fitted curve in the direction sought with a large enough effect; inconclusive means small, poorly fitted or top-dose-only effect, or another doubt; inactive means no such curve, though single readings can be large; an effect the other way counts as inactive or inconclusive.

O=C(NCc1cccnc1)/C(=C\c1ccc(-c2ccc(Cl)c(Cl)c2)o1)S(=O)(=O)c1ccccc1	HTT aggregate inconclusive, VDR inh 40µM | VDR confirm 15 | VDR FP inconclusive | VDR bla 12µM | VDR cytotox 15µM
CCOC(=O)C(=O)N1CCC(C(=O)OC)CC1	none
CCCc1cnc(NCCNCC(O)COc2ccc(Cl)c(Cl)c2)nc1 (centres undefined)	none
COc1ccc2c(c1)Cc1sc(NC(=O)c3ccco3)nc1-2	none (no result: Coupling enz)
CCOC(=O)c1nn(-c2ccccc2C)c(=O)c2c(N)scc12	Coupling enz -55, VDR inh 35µM, KDM4E inh inconclusive | VDR confirm inconclusive | VDR FP inconclusive | VDR bla inactive | VDR cytotox inactive
CC(=O)N(C1=C(Cl)C(=O)c2ccccc2C1=O)C1CCCCC1	HTT aggregate inconclusive, Coupling enz -88, VDR inh 14µM, KDM4E inh inconclusive | VDR confirm 12 | VDR FP 14µM | VDR bla 5.8µM | VDR cytotox inconclusive
[O-]/[N+](=C/c1ccc(F)cc1)c1ccc(Cl)cc1	VDR inh 32µM | VDR confirm 24 | VDR FP inconclusive | VDR bla inactive | VDR cytotox inactive
O=C(CCNS(=O)(=O)c1ccccc1)NNC(=O)c1cccc(Cl)c1	none (no result: HTT aggregate, Coupling enz, HTT ATP protect, KDM4E inh, RGS12 GoLoco inh)
CCc1ccc(S(=O)(=O)Nc2ccc(O)c3ccccc23)cc1	VDR inh inconclusive (no result: HTT aggregate, HTT ATP protect, KDM4E inh, RGS12 GoLoco inh) | VDR confirm 3 | VDR FP 8.9µM | VDR bla inconclusive | VDR cytotox inconclusive

Source: PubChem BioAssay (National Center for Advancing Translational Sciences (NCATS))
